The values that follow come from PubChem BioAssay (Tox21).

Experiment [1] deals with Progesterone receptor (Homo sapiens) (UniProt P06401). Description: qHTS assay to identify small molecule antagonists of the progesterone receptor (PR) signaling pathway (AID 1346795; active = well fitted inhibition curve with a large enough effect in the signal ratio in the repeat runs, not every such curve was filed as active; the % refers to the signal ratio; note: potency is the fitted concentration of half-maximal effect). The essentials: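 HEK293T PR-UAS-bla reporter cells in charcoal-stripped serum (2%) received compound after a 6 hr settling period, followed by R5020 agonist at 1 nM final; 16 hr incubation preceded the FRET substrate step and fluorescence measurement.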
For orientation: Quantitative high-throughput screening tests each substance at several concentrations.

Experiment [2] in a line: qHTS assay to identify small molecule agonists of the TGF-beta/Smad signaling pathway (AID 1346859; active = well fitted activation curve with a large enough effect in the signal ratio in the repeat runs, not every such curve was filed as active; the % refers to the signal ratio; note: series mostly up to about 77 µM). An outline of the steps:
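Smad-responsive beta-lactamase reporter cells (HEK 293T) received compounds from DMSO stocks after overnight attachment, were incubated 5 hr, then treated 2 hr with FRET substrate before dual-emission fluorescence measurement (405 nm excitation).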

Experiment [3] concerns the target Thyrotropin-releasing hormone receptor (Homo sapiens) (UniProt P34981). The experiment is described as follows: qHTS assay to identify small molecule antagonists of the thyrotropin-releasing hormone receptor (TRHR) signaling pathway (AID 1346877; active = well fitted inhibition curve with a large enough effect in the repeat runs, not every such curve was filed as active; note: potency is the fitted concentration of half-maximal effect; for activity, negative = inhibition: series mostly up to about 51 µM). The essentials: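 Cells (TRHR-HEK293) are plated and kept 18 h at 37 °C/5% CO2. A calcium-sensitive dye is added for 2 h, compound follows for 5 min at room temperature, and TRH is then given at 1 nM final.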

The target is the same in experiment [4]. Description: qHTS assay to identify small molecule agonists of the thyrotropin-releasing hormone receptor (TRHR) signaling pathway (AID 1346891; calls by dose curve; note: potency is the fitted concentration of half-maximal effect;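 for activation: HEK293 cells expressing TRHR with calcium dye readout; series mostly up to about 58 µM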). An outline of the steps:
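Agonist-mode calcium mobilisation screen: TRHR-transfected HEK293 cells cultured overnight (18 h), dye-loaded for 2 h at 37 °C, exposed to compounds, and monitored by fluorescence for 3 min.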

A short description of experiment [5]: Human pregnane X receptor (PXR) small molecule agonists, qHTS cell viability counter screen (AID 1346977). Note: nearly all actives have a fitted effect of over 50% in size. Note: potency is the fitted concentration of half-maximal effect. The essentials: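 Measures live-cell protease fluorescence (CellTiter-Fluor) in PXR-Luc HepG2 cells treated 24hr with compounds at 37C. Cells had 5hr to attach before pin transfer of DMSO solutions.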
A short description of experiment [6]: Caspase-3/7 induction in HepG2 cells by small molecules, qHTS assay (AID 1346978). Note: nearly all actives have a fitted effect of over 15% in size. Note: potency is the fitted concentration of half-maximal effect. An outline of the steps: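 Caspase-3/7 induction was measured by Caspase-Glo 3/7 luminescence (30 min, room temperature) after a 17 hr compound exposure of wild-type HepG2 cells seeded at 2,000 per well and pre-incubated 5 hr.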
A short description of experiment [7]: qHTS assay to identify small molecule antagonists of the progesterone receptor (PR) signaling pathway - cell viability counter screen (AID 1346798). For activity change, negative = cytotoxicity: series mostly up to about 92 µM. Note: nearly all actives have a fitted effect of over 50% in size. Note: potency is the fitted concentration of half-maximal effect. The essentials: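 Same-well multiplex: after 16 hr at 37C with compound and R5020 stimulation, HEK293T cells carrying a UAS-bla reporter received LiveBLAzer substrate (2 hr RT), then CellTiter-Glo (30 min RT) for luminescent viability.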

Experiment [8] in a line: qHTS assay to identify small molecule agonists of the progesterone receptor (PR) signaling pathway - cell viability counter screen (AID 1346799; calls by dose curve; note: nearly all actives have a fitted effect of over 45% in size; note: potency is the fitted concentration of half-maximal effect). An outline of the steps:
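Counter screen for cytotoxicity: compound-treated PR-UAS-bla HEK293T cells (16 hr, 37C, 5% CO2) were assayed with CellTiter-Glo, luminescence measured after 30 min at room temperature.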

The nature of experiment [9]: qHTS assay to identify small molecule antagonists of the TGF-beta/Smad signaling pathway - cell viability counter screen (AID 1346824). Note: nearly all actives have a fitted effect of over 50% in size. Note: potency is the fitted concentration of half-maximal effect. An outline of the steps:
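Cytotoxicity counter-screen run in the same wells as the beta-lactamase Smad reporter read: CellTiter-Glo luminescence after 30 min at room temperature. HEK 293T SBE-bla cells had 5 hr compound exposure at 37 C with TGF-beta1 (0.25 ng/mL stock).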

Experiment [10] in a line: qHTS assay to identify small molecule agonists of the TGF-beta/Smad signaling pathway - cell viability counter screen (AID 1346829). For activity change, negative = cytotoxicity: top concentration of the series differs between compounds. Note: nearly all actives have a fitted effect of over 45% in size. Note: potency is the fitted concentration of half-maximal effect. The essentials: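 Tox21 qHTS format: SBE-bla HEK 293T cells treated with DMSO-dissolved compounds for 5 hr; CellTiter-Glo luminescence after 30 min at room temperature.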

SMILES strings stand for the structures. Values without a mark were called inactive. Inconclusive results are not listed. Active and inactive are the calls of the source. Unless noted, calls come from the whole dose curve; as a rule, active = well fitted curve in the direction sought with a large enough effect in the repeat runs; inconclusive = weak or mixed curves; inactive = no such curve, though single readings can be large; an effect the other way counts as inactive or inconclusive.
% is set by controls: 0 for no effect and ±100 for the full control effect.

Thyrotropin-releasing hormone receptor (Homo sapiens), sequence (P34981 whole entry, looked up): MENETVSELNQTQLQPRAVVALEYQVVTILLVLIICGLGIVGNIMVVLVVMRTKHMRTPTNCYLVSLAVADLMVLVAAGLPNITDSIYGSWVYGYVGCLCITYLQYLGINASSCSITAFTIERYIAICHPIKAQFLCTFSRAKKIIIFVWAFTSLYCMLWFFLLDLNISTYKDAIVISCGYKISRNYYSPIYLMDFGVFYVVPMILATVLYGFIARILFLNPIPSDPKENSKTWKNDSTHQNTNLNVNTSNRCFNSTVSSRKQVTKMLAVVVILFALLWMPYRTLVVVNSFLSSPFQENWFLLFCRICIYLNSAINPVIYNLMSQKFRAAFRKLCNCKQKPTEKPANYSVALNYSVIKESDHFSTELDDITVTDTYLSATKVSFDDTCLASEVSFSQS
Progesterone receptor (Homo sapiens), sequence (P06401 whole entry, looked up): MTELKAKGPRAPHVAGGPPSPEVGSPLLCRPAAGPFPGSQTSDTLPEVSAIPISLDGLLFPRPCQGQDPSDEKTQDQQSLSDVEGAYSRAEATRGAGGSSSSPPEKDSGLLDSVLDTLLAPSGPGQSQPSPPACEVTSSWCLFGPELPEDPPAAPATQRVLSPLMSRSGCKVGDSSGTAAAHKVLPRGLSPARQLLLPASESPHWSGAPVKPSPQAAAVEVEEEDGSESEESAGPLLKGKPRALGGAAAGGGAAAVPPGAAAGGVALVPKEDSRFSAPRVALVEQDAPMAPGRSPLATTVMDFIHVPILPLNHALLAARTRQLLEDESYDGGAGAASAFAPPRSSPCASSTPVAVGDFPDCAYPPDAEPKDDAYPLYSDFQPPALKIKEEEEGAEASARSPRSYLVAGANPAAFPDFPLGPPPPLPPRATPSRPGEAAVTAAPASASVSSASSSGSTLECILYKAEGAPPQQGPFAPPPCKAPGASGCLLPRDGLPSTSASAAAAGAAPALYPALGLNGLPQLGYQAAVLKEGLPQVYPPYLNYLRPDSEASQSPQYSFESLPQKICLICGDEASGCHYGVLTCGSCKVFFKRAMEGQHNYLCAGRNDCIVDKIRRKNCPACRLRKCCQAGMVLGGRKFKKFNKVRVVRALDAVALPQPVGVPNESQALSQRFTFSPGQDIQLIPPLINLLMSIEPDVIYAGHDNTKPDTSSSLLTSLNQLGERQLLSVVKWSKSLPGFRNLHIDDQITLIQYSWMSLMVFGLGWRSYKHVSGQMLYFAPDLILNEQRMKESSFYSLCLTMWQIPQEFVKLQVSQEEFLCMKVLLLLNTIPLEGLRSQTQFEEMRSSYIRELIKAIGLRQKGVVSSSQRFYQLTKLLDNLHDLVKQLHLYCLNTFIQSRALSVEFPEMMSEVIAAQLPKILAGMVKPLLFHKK

On to `C=C(C)C(=O)OCC(O)COc1ccc(C(C)(C)c2ccc(OCC(O)COC(=O)C(=C)C)cc2)cc1` (stereo not given), for which the Potency in [1] is 61.1 µM (active). In addition, the Potency entry in experiment [2], in experiment [3], in [4], in experiment [5] and in experiment [6] was “inactive” in each case.

`O=c1[nH]cnc2nc[nH]c12`: the Potency entry in experiment [7], in experiment [8], in [9], in experiment [10], in experiment [2] and in [3] was “inactive” throughout. For the same molecule, the Potency entry in experiment [4], in experiment [5] and in experiment [6] was “inactive” in each case.

Turning to `CCc1oc2ccccc2c1C(=O)c1cc(Br)c(O)c(Br)c1`, the Potency in experiment [1] was 23.7 µM (active). The Potency result in [10], in [2], in experiment [3], in experiment [4] and in [6] was “inactive” in each case.

Turning to `Fc1ccc(C(c2ccc(F)cc2)N2CCN(C/C=C/c3ccccc3)CC2)cc1`, the Potency is 23.7 µM (active) in experiment [1] and 29.8 µM (active) in experiment [5]. Further, the Potency result in experiment [2] and in experiment [6] was “inactive” throughout.

Consider `O=C(OC[C@H]1O[C@@H](OC(=O)c2cc(O)c(O)c(OC(=O)c3cc(O)c(O)c(O)c3)c2)[C@H](OC(=O)c2cc(O)c(O)c(OC(=O)c3cc(O)c(O)c(O)c3)c2)[C@@H](OC(=O)c2cc(O)c(O)c(OC(=O)c3cc(O)c(O)c(O)c3)c2)[C@@H]1OC(=O)c1cc(O)c(O)c(OC(=O)c2cc(O)c(O)c(O)c2)c1)c1cc(O)c(O)c(OC(=O)c2cc(O)c(O)c(O)c2)c1`, for which the activity change, negative = cytotoxicity in experiment [7] was -7.91% [at 18.9 µM]; in experiment [8] it was 9.14% [at 19 µM]; in [10], 7.05% [at 15.8 µM]. For the same molecule, the viability change, negative = cytotoxic in experiment [9] was 3.78% [at 15.8 µM]. Besides, the activation was -3.84% [at 15.8 µM] in experiment [2] and 0.113% [at 11.8 µM] in [4]. In experiment [3], the activity, negative = inhibition is 4.26% [at 10.5 µM]. In [6], the caspase activation was -2.85% [at 19 µM].

`CCCCCCCCCCCC[N+](C)(C)CCCCCCCCCCCC`: the Potency was 43.3 µM (active) in experiment [7]; 19.3 µM (active) in experiment [8]; 43.6 µM (active) in experiment [9]; 34.7 µM (active) in [10]; 27.3 µM (active) in [5]. In addition, the Potency result in experiment [3] and in experiment [4] was “inactive” in each case.

Consider `CCc1cc(Cc2cc(CC)c(N)c(CC)c2)cc(CC)c1N`, for which the Potency in experiment [7] is 68.6 µM (active); in experiment [8], 54.5 µM (active); in [5] it was 27.3 µM (active). For the same molecule, the Potency result in experiment [9], in experiment [10], in experiment [2], in experiment [3], in [4] and in experiment [6] was “inactive” in each case.

As to `Clc1ccc2cc3ccccc3cc2c1`, the Potency result in experiment [7], in [8], in [9], in [10], in [3] and in experiment [4] was “inactive” in each case. In addition, the Potency result in [5] and in experiment [6] was “inactive” in each case.

As to `CC(C)(C)c1ccc(C(=O)O)cc1`, the Potency entry in experiment [7], in experiment [8], in [9], in experiment [10], in experiment [2] and in experiment [5] was “inactive” in each case. The Potency result in [6] was “inactive”.

As to `OCc1c[nH]c2ccccc12`, in [1], the Potency is 25.8 µM (active). The Potency result in [9], in experiment [3], in experiment [4] and in experiment [6] was “inactive” throughout.

For the molecule `CCCCCCC[N+](CC)(CC)CCCCc1ccc(Cl)cc1`, the Potency result in experiment [1], in [9], in experiment [10], in experiment [3], in experiment [4] and in experiment [5] was “inactive” each time. Besides, the Potency result in experiment [6] is “inactive”.

As for `Cc1[nH]cnc1C[C@H]1CCc2c(C)c3ccccc3n2C1=O`, in [1], the Potency is 37.6 µM (active). Moreover, the Potency entry in experiment [10], in [3] and in [4] was “inactive” each time.

For the molecule `CC(=O)OCC(C)OC(C)=O` (stereo not given), the Potency result in [7], in [8], in experiment [9], in experiment [10], in [2] and in [3] was “inactive” each time. For the same molecule, the Potency entry in [4], in experiment [5] and in [6] was “inactive” in each case.

As to `OC1(c2ccc(Cl)c(C(F)(F)F)c2)CCN(CCCC(c2ccc(F)cc2)c2ccc(F)cc2)CC1`, the Potency in [7] was 13.3 µM (active); in experiment [8], 13.3 µM (active); in experiment [9], 19 µM (active); in experiment [10], 19 µM (active); in experiment [5], 10.6 µM (active); in [6], 13.3 µM (active). Besides, the Potency result in experiment [3] and in [4] was “inactive” each time.

Take `Cc1cc(O)c2ccccc2c1O`: the Potency is 23.7 µM (active) in [1], 19 µM (active) in experiment [9], 23.9 µM (active) in experiment [10] and 16.8 µM (active) in [5]. Further, the Potency result in [3], in experiment [4] and in experiment [6] was “inactive” throughout.

For `CC[C@@]1(O)C(=O)OCc2c1cc1n(c2=O)Cc2c-1nc1ccccc1c2/C=N/OC(C)(C)C`, the Potency entry in [7], in experiment [8], in experiment [9], in experiment [10], in experiment [3] and in [4] was “inactive” each time. The results for the Potency in [5] and in experiment [6] were 0.237 µM (active) and 0.335 µM (active), respectively.

Take `CCN(CCC#N)c1ccc(N=Nc2c(Cl)cc([N+](=O)[O-])cc2Cl)cc1`: the Potency entry in [7], in experiment [8], in experiment [9], in [10], in experiment [2] and in experiment [3] was “inactive” in each case. Besides, the Potency result in [4] and in experiment [6] was “inactive” in each case.

In the case of `CCCCCCCCCCCCCCCCCC[N+](C)(C)C`, the Potency in experiment [7] is 48.7 µM (active); in experiment [8], 54.6 µM (active); in [9], 43.8 µM (active); in experiment [10], 43.8 µM (active); in experiment [3] it was 30.3 µM (active); in experiment [4], 34.8 µM (active). The Potency in experiment [5] was 54.6 µM (active). Further, the Potency result in [2] and in experiment [6] was “inactive” throughout.

`O=C(OCC(COC(=O)c1ccccc1)(COC(=O)c1ccccc1)COC(=O)c1ccccc1)c1ccccc1`: the Potency result in experiment [7], in experiment [8], in [9], in experiment [10], in experiment [3] and in [4] was “inactive” in each case. Moreover, the Potency result in experiment [5] and in experiment [6] was “inactive” each time.

For the molecule `OCCCCCCCCCCCCBr`, the Potency result in experiment [7], in experiment [8], in experiment [9], in [10], in [2] and in experiment [5] was “inactive” in each case. Further, in [6], the Potency result was “inactive”.

Regarding `O=c1[nH]sc2ccccc12`, the Potency was 27.3 µM (active) in [7], 30.6 µM (active) in [8] and 27.3 µM (active) in experiment [5]. Further, the Potency result in [9], in [10], in experiment [2] and in experiment [6] was “inactive” each time.

On to `CCOc1nc2cccc(C(=O)OC(C)OC(=O)OC3CCCCC3)c2n1Cc1ccc(-c2ccccc2-c2nn[nH]n2)cc1` (stereo not given), for which the Potency in [7] was 21.7 µM (active); in experiment [8], 19.3 µM (active).

As to `CCCCCCCCCOC(=O)c1ccc(O)cc1`, the Potency in experiment [1] is 24 µM (active); in experiment [6], 53.7 µM (active).
